Source: PubChem BioAssay (NCATS)
Inconclusive results are not listed. The source made the active and inactive calls. Calls follow the shape of the dose curve; as a rule, active = well fitted curve in the direction sought with a large enough effect; inconclusive = small, poorly fitted or top-dose-only effect, or another doubt; inactive = no such curve, though single readings can be large; an effect the other way counts as inactive or inconclusive.

Experiments:
[1] = Viability qHTS for spleen associated tyrosine kinase inhibitor (SYKi) drug resistant MV4-11 cells (AID 1963824); also: nearly all actives have a fitted effect of over 35% in size
Outline: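 CellTiter-Glo luminescence, read 10 min after reagent addition, reports viability after a 72 hr compound exposure. Cells are an MV4-11 line made resistant to SYK inhibition, seeded at 500 per well onto compound-containing plates.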

[2] = Cellular viability qHTS for adrenocortical cancer (ACC) cell line NCI-H295R (AID 1963990); also: nearly all actives have a fitted effect of over 60% in size
Outline: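 Adrenocortical carcinoma cells, suspended at 300 000 cells/mL in serum-free DMEM plus ITS, rested overnight before pin transfer of compound. After two days' incubation, ATP-dependent luminescence was recorded and curve-fitted.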

[3] = Quantitative highthroughput screen to assess conditional lethalithy of NOMO1 cells grown in RPMI1640 with untreated serum (RPMI+s) (AID 1963876); also: nearly all actives have a fitted effect of over 35% in size
Outline: (§1)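 Each medium arm—HPLM with 10% dialyzed FBS, or RPMI1640 with 5 mM glucose and 10% untreated or dialyzed FBS—was screened against an 11-point, 3-fold compound titration for 48 h at 37 °C, with CellTiter-Glo luminescence as endpoint.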

[4] = Quantitative highthroughput screen to assess conditional lethalithy of NOMO1 cells grown in RPMI1640 with dialyzed fetal bovine serum (RPMI+ds) (AID 1963877); also: nearly all actives have a fitted effect of over 30% in size; as to Viability: series mostly up to about 46 µM
Outline: as §1

[5] = Quantitative highthroughput screen to assess conditional lethalithy of NOMO1 cells grown in Human Plasma-Like Medium with dialyzed fetal bovine serum (HPLM+ds) (AID 1963878); also: nearly all actives have a fitted effect of over 35% in size
Outline: as §1

[6] = Quantitative highthroughput screen to assess conditional lethalithy of P12 Ichikawa cells grown in Human Plasma-Like Medium with dialyzed fetal bovine serum (HPLM+ds) (AID 1963879); conditions: Potency: viability; also: nearly all actives have a fitted effect of over 35% in size
Outline: as §1

[7] = Quantitative highthroughput screen to assess conditional lethalithy of P12 Ichikawa cells grown in RPMI1640 with dialyzed fetal bovine serum (RPMI+ds) (AID 1963880); conditions: Potency: P12-Ichikawa viability; also: nearly all actives have a fitted effect of over 35% in size
Outline: as §1

[8] = Quantitative highthroughput screen to assess conditional lethalithy of P12 Ichikawa cells grown in RPMI1640 with untreated serum (RPMI+s) (AID 1963881); conditions: Potency: viability; also: nearly all actives have a fitted effect of over 35% in size
Outline: as §1

[9] = Quantitative highthroughput screen to assess conditional lethalithy of SEM cells grown in Human Plasma-Like Medium with dialyzed fetal bovine serum (HPLM+ds) (AID 1963882); also: nearly all actives have a fitted effect of over 35% in size
Outline: as §1

[10] = Quantitative highthroughput screen to assess conditional lethalithy of SEM cells grown in RPMI1640 with unreated serum (RPMI+s) (AID 1963883); also: nearly all actives have a fitted effect of over 35% in size
Outline: as §1

[11] = Quantitative highthroughput screen to assess conditional lethalithy of SEM cells grown in RPMI1640 with dialyzed fetal bovine serum (RPMI+ds) (AID 1963884); also: nearly all actives have a fitted effect of over 35% in size
Outline: as §1
Potency is read from the fitted curve at half-maximal effect.

Compound: Nc1nc(N)c2nc(-c3cccc(Cl)c3)c(N)nc2n1
- Potency [1]: 1480 nM (active)
- Potency [2]: 1120 nM (active)

Compound: COC(=O)C1=CO[C@@H](O)[C@@H]2C(CO)=CC[C@@H]12
- Potency [3]: inactive
- Potency [4]: inactive

Compound: CC1CC2C3CCC4=CC(=O)C=C[C@]4(C)[C@@]3(F)[C@@H](O)C[C@]2(C)[C@@]1(O)C(=O)CO (stereo partly specified)
- Potency [3]: inactive
- Potency [4]: inactive
- Potency [5]: inactive

Compound: Fc1ccc2[nH]ccc2c1-c1nc(N2CCOCC2)c2sc(CN3CCN(CC4CC4)CC3)cc2n1
- Potency [1]: 5900 nM (active)
- Potency [2]: 31600 nM (active)

Compound: CC[N+]1(CC)CCC(=C(c2ccccc2)c2ccccc2)C1C (stereo unspecified)
- Potency [1]: 8200 nM (active)
- Potency [2]: inactive

Compound: CO[C@H]1C[C@@H]2CC[C@@H](C)[C@@](O)(O2)C(=O)C(=O)N2CCCC[C@@H]2C(=O)O[C@H]([C@H](C)C[C@@H]2CC[C@H](OP(C)(C)=O)[C@H](OC)C2)CC(=O)[C@H](C)C=C(C)[C@@H](O)[C@@H](OC)C(=O)[C@H](C)C[C@H](C)C=CC=CC=C1C
- Potency [3]: inactive
- Potency [4]: inactive

Compound: COC(=O)c1ccc([C@H]2c3[nH]c4ccccc4c3C[C@H](C(=O)OC)N2C(=O)CCl)cc1
- Potency [1]: 525 nM (active)
- Potency [2]: 89.1 nM (active)

Compound: NC[C@H]1O[C@H](O[C@H]2[C@H](O)[C@@H](O[C@H]3O[C@H](CO)[C@@H](O)[C@H](N)[C@H]3O)[C@H](N)C[C@@H]2N)[C@H](N)C[C@@H]1O
- Potency [1]: 18600 nM (active)
- Potency [2]: inactive

Compound: CC(C)(O)Cn1c(NC(=O)c2ccc(-c3cn[nH]c3)s2)nc2cc(CN3CCOCC3)ccc21
- Potency [3]: 4180 nM (active)
- Potency [4]: 4180 nM (active)
- Potency [5]: 2960 nM (active)
- Potency [6]: 2350 nM (active)
- Potency [7]: 2350 nM (active)
- Potency [8]: 2960 nM (active)
- Potency [9]: 105 nM (active)
- Potency [10]: 66.2 nM (active)
- Potency [11]: 93.5 nM (active)
